# Measured values taken from the supplement of paper PMC8728848.
# About 410 targets per protein were measured; listed, in parts, are those with the strongest signals and a random draw of the rest.
# B1: PX14379A-bvu-539-28-539 (Bacteroides vulgatus) (protein)
# chain: EPYSEIIEEDYVPTEADEIALLATTYSQLRFVMDWYGLFDLQEESGDVIVTPTRPNGWDDGGTYKQMHKHTWDNQQGQPQSIWDYCYKGIANANKILKRADEGFFTEESKPKVVAEVKGVRALWYSILCDTHGNIPIQTSFSEEVPVQSTRKQVFDFIINELKEVMPNLPTEVNKSTYGRLTQWGAKCLMARMYLNAGVYTGTPMWNECLEQCNDIINSGLFSLETNYTDIFKTENSGCVETIFAIPYDEVYNEGDNNGPVFGAHMKFLSSNSRKVFNMQTTPWGGSAANPQFINSYDPDDMRLKYTWLQGDQYSPDGVLITTFPNKLPSIYKTDTDDGYRVGKYEIKVGAKSLLSNDFPYFRYTEVLLMKAECLLRLGQNETEAAHIVSQIRERAFRESAHPEKATVDAAWLKGDTHINYGTLDEKGQIDDAGNTEVVELGGLYDEWGWEFAAEARRRTDMIRFGTYQKKSWFNHTPTANDLNGNSILFPIHLDHLNTNPNLQQNPGYAGK
# Assays:
# Assay in all cases: glycan array binding signal (z-score within array); higher = stronger binding
# Conditions in all cases: glycan notation: IUPAC condensed, linker removed
# [1] = target: Gal(b1-4)GlcNAc(b1-3)Gal(b1-4)GlcNAc(b1-2)[Gal(b1-4)GlcNAc(b1-3)Gal(b1-4)GlcNAc(b1-6)]Man(a1-6)[Gal(b1-4)GlcNAc(b1-3)Gal(b1-4)GlcNAc(b1-2)Man(a1-3)]Man(b1-4)GlcNAc(b1-4)[Fuc(a1-6)]GlcNAc
# How it was run: (§1)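 Glycan array data came from 3228 arrays in the Consortium for Functional Glycomics database, and only arrays with an available protein sequence were kept. Glycan names were put into IUPAC-condensed notation, and columns mapping to the same glycan were averaged. The binding signal is a within-array Z-score, averaged across arrays of one protein sequence run at different concentrations or buffers and across linkers. A negative Z-score can be read as non-binding.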
# [2] = target: Gal(b1-4)GlcNAc(b1-3)Gal(b1-4)GlcNAc(b1-3)Gal(b1-4)GlcNAc(b1-3)Gal(b1-4)GlcNAc(b1-2)Man(a1-3)[Gal(b1-4)GlcNAc(b1-3)Gal(b1-4)GlcNAc(b1-3)Gal(b1-4)GlcNAc(b1-3)Gal(b1-4)GlcNAc(b1-2)Man(a1-6)]Man(b1-4)GlcNAc(b1-4)[Fuc(a1-6)]GlcNAc
# How it was run: as §1
# [3] = target: Gal(b1-4)GlcNAc(b1-3)Gal(b1-4)GlcNAc(b1-3)Gal(b1-4)GlcNAc(b1-3)Gal(b1-4)GlcNAc(b1-3)Gal(b1-4)GlcNAc(b1-2)Man(a1-3)[Gal(b1-4)GlcNAc(b1-3)Gal(b1-4)GlcNAc(b1-3)Gal(b1-4)GlcNAc(b1-3)Gal(b1-4)GlcNAc(b1-3)Gal(b1-4)GlcNAc(b1-2)Man(a1-6)]Man(b1-4)GlcNAc(b1-4)GlcNAc
# How it was run: as §1
# [4] = target: Gal(b1-4)GlcNAc(b1-3)Gal(b1-4)GlcNAc(b1-3)Gal(b1-4)GlcNAc(b1-3)Gal(b1-4)GlcNAc(b1-3)Gal(b1-4)GlcNAc(b1-3)Gal(b1-4)GlcNAc(b1-2)Man(a1-3)[Gal(b1-4)GlcNAc(b1-3)Gal(b1-4)GlcNAc(b1-3)Gal(b1-4)GlcNAc(b1-3)Gal(b1-4)GlcNAc(b1-3)Gal(b1-4)GlcNAc(b1-3)Gal(b1-4)GlcNAc(b1-2)Man(a1-6)]Man(b1-4)GlcNAc(b1-4)GlcNAc
# How it was run: as §1
# Gal3S(b1-4)Glc6S = target: Gal3S(b1-4)Glc6S
# How it was run: as §1
# Gal4S6S(b1-4)GlcNAc = target: Gal4S6S(b1-4)GlcNAc
# How it was run: as §1
# Gal6S(b1-4)Glc6S = target: Gal6S(b1-4)Glc6S
# How it was run: as §1
# Gal6S(b1-4)GlcNAc6S = target: Gal6S(b1-4)GlcNAc6S
# How it was run: as §1
# [5] = target: GalNAc(b1-3)Gal(a1-6)Gal(b1-4)Glc
# How it was run: as §1
# [6] = target: GalNAc(b1-4)GlcNAc(b1-2)Man
# How it was run: as §1
# [7] = target: GalNAc(b1-4)GlcNAc(b1-2)Man(a1-3)[GalNAc(b1-4)GlcNAc(b1-2)Man(a1-6)]Man(b1-4)GlcNAc(b1-4)GlcNAc
# How it was run: as §1
# [8] = target: GlcNAc(a1-4)Gal(b1-4)GlcNAc(b1-3)Gal(b1-4)Glc
# How it was run: as §1
# [9] = target: GlcNAc(b1-3)Gal(b1-4)GlcNAc(b1-3)Gal(b1-4)GlcNAc(b1-3)Gal(b1-4)GlcNAc(b1-3)Gal(b1-4)GlcNAc(b1-2)Man(a1-3)[GlcNAc(b1-3)Gal(b1-4)GlcNAc(b1-3)Gal(b1-4)GlcNAc(b1-3)Gal(b1-4)GlcNAc(b1-3)Gal(b1-4)GlcNAc(b1-2)Man(a1-6)]Man(b1-4)GlcNAc(b1-4)[Fuc(a1-6)]GlcNAc
# How it was run: as §1
# GlcNAc(b1-3)Man = target: GlcNAc(b1-3)Man
# How it was run: as §1
# [10] = target: Man(a1-2)Man(a1-3)[Man(a1-2)Man(a1-6)]Man
# How it was run: as §1
# [11] = target: Man(a1-2)Man(a1-6)[Man(a1-3)]Man(a1-6)[Man(a1-2)Man(a1-2)Man(a1-3)]Man(b1-4)GlcNAc(b1-4)GlcNAc
# How it was run: as §1
# [12] = target: Neu5Ac(a2-3)Gal(b1-3)GlcNAc
# How it was run: as §1
# [13] = target: Neu5Ac(a2-3)Gal(b1-4)GlcNAc(b1-2)Man(a1-3)[Neu5Ac(a2-3)Gal(b1-4)GlcNAc(b1-2)Man(a1-6)]Man(b1-4)GlcNAc(b1-4)[Fuc(a1-6)]GlcNAc
# How it was run: as §1
# [14] = target: Neu5Ac(a2-3)Gal(b1-4)GlcNAc(b1-2)[Neu5Ac(a2-3)Gal(b1-4)GlcNAc(b1-6)]Man(a1-6)[Neu5Ac(a2-3)Gal(b1-4)GlcNAc(b1-2)Man(a1-3)][GlcNAc(b1-4)]Man(b1-4)GlcNAc(b1-4)GlcNAc
# How it was run: as §1
# [15] = target: Neu5Ac(a2-3)Gal(b1-4)GlcNAc(b1-3)Gal(b1-4)GlcNAc
# How it was run: as §1
# [16] = target: Neu5Ac(a2-3)Gal(b1-4)GlcNAc(b1-3)Gal(b1-4)GlcNAc(b1-2)Man(a1-3)[Neu5Ac(a2-3)Gal(b1-4)GlcNAc(b1-3)Gal(b1-4)GlcNAc(b1-2)Man(a1-6)]Man(b1-4)GlcNAc(b1-4)GlcNAc
# How it was run: as §1
# [17] = target: Neu5Ac(a2-3)Gal(b1-4)GlcNAc(b1-3)Gal(b1-4)GlcNAc(b1-3)GalNAc
# How it was run: as §1
# [18] = target: Neu5Ac(a2-3)Gal(b1-4)GlcNAc(b1-3)Gal(b1-4)GlcNAc(b1-3)[Neu5Ac(a2-3)Gal(b1-4)GlcNAc(b1-3)Gal(b1-4)GlcNAc(b1-6)]GalNAc
# How it was run: as §1
# [19] = target: Neu5Ac(a2-3)Gal(b1-4)GlcNAc(b1-6)[Gal(b1-3)]GalNAc
# How it was run: as §1
# [20] = target: Neu5Ac(a2-3)Gal(b1-4)[Fuc(a1-3)]GlcNAc(b1-3)Gal(b1-4)[Fuc(a1-3)]GlcNAc(b1-3)Gal(b1-4)[Fuc(a1-3)]GlcNAc
# How it was run: as §1
# [21] = target: Neu5Ac(a2-3)Gal(b1-4)[Fuc(a1-3)]GlcNAc(b1-3)GalNAc
# How it was run: as §1
# Neu5Ac(a2-3)GalNAc = target: Neu5Ac(a2-3)GalNAc
# How it was run: as §1
# [22] = target: Neu5Ac(a2-3)[GalNAc(b1-4)]Gal(b1-4)Glc
# How it was run: as §1
# [23] = target: Neu5Ac(a2-6)Gal(b1-4)GlcNAc(b1-3)GalNAc
# How it was run: as §1
# [24] = target: Neu5Ac(a2-6)GalNAc(b1-4)GlcNAc
# How it was run: as §1
# [25] = target: Neu5Ac(a2-6)GlcNAc(b1-4)GlcNAc
# How it was run: as §1
# [26] = target: Neu5Ac(a2-8)Neu5Ac(a2-8)Neu5Ac
# How it was run: as §1
# [27] = target: Neu5Ac(a2-8)Neu5Gc(a2-3)Gal(b1-4)GlcNAc
# How it was run: as §1
# [28] = target: Neu5Gc(a2-3)Gal(b1-3)GlcNAc
# How it was run: as §1
binder,measurement,setting,value
B1,glycan array binding signal (z-score),[1],7.27
same,glycan array binding signal (z-score),[2],0.984
same,glycan array binding signal (z-score),[3],9.41
same,glycan array binding signal (z-score),[4],0.819
same,glycan array binding signal (z-score),Gal3S(b1-4)Glc6S,-0.224
same,glycan array binding signal (z-score),Gal4S6S(b1-4)GlcNAc,-0.533
same,glycan array binding signal (z-score),Gal6S(b1-4)Glc6S,-0.28
same,glycan array binding signal (z-score),Gal6S(b1-4)GlcNAc6S,-0.175
same,glycan array binding signal (z-score),[5],2.98
same,glycan array binding signal (z-score),[6],-0.549
same,glycan array binding signal (z-score),[7],-0.102
same,glycan array binding signal (z-score),[8],-0.444
same,glycan array binding signal (z-score),[9],3.83
same,glycan array binding signal (z-score),GlcNAc(b1-3)Man,-0.278
same,glycan array binding signal (z-score),[10],-0.377
same,glycan array binding signal (z-score),[11],-0.361
same,glycan array binding signal (z-score),[12],-0.439
same,glycan array binding signal (z-score),[13],-0.571
same,glycan array binding signal (z-score),[14],-0.378
same,glycan array binding signal (z-score),[15],-0.185
same,glycan array binding signal (z-score),[16],0.342
same,glycan array binding signal (z-score),[17],-0.138
same,glycan array binding signal (z-score),[18],-0.132
same,glycan array binding signal (z-score),[19],-0.388
same,glycan array binding signal (z-score),[20],-0.35
same,glycan array binding signal (z-score),[21],5.8
same,glycan array binding signal (z-score),Neu5Ac(a2-3)GalNAc,-0.249
same,glycan array binding signal (z-score),[22],-0.297
same,glycan array binding signal (z-score),[23],-0.204
same,glycan array binding signal (z-score),[24],-0.211
same,glycan array binding signal (z-score),[25],-0.56
same,glycan array binding signal (z-score),[26],-0.382
same,glycan array binding signal (z-score),[27],7.1
same,glycan array binding signal (z-score),[28],-0.228
